Results as given in the supplement of paper PMC10338343.
± gives the standard deviation.

These sequences were tested on MILI (PIWIL2) piRISC loaded with L1MC piRNA (26 nt) (assay: pre-steady-state target cleavage rate (min^-1); guide: L1MC piRNA 5'p-UAACUAAAUACUAUGCAAGCUGUAGG; MIWI and MILI are mouse PIWI proteins and EfPiwi is from a freshwater sponge; tags in brackets are library labels; higher = faster piRNA-guided slicing of the target). Details: auxiliary factor: none (no GTSF1).
Outline: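 With or without 500 nM GTSF1 partner protein, 1 nM active affinity-purified piRISC carrying one synthetic guide was mixed with 0.1 nM transcribed, DNA-blocked target RNA library in HEPES–potassium acetate buffer at 33 °C for 0–8 or 0–960 min. Uncleaved targets were sequenced and normalised to depth and to weakly complementary targets, three trials were pooled, and k3 was capped at 0.0001 min^-1. The pre-steady-state cleavage rate came from a burst-and-steady-state fit.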

Sequence | pre-steady-state target cleavage rate
UCCUGGAUGUCGAACGAAAGUAUAUAGUUA | < 0.0001
UCCUGGAUGUCGAUGCAUACUAUUUAGAUA | < 0.0001
UCCUGGAUGUCGAACGUAUCUAUAAAGUUA | < 0.0001
UCCUGGAUCAGCUUGGAUAGUAUUUUCAAA | < 0.0001
UCCUGGAUGUCGAAGCAGUAGUAUUUAGUUA | < 0.0001
UCCUGGUACAGCUUGCAUACAUUUUAGUUA | 0.00408 ± 0.0037
